Experimental data from PubChem BioAssay (NCI).
This is part of a sample that, as a whole, favours compounds with a hit. Of some 83,000 tested, about 20% had one in any assay.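 Cell lines were cultured in 96-well plates, exposed to a single compound concentration, and assessed for percent growth 48 hours later.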 Values without a mark were called inactive. Activity calls are given as the source filed them. Rule for the calls: active = growth percent below 10; inactive = the rest.

Columns and labels:
Experiment in all cases: NCI-60 one-dose screen, 48 h (100 = growth as untreated, 0 = no growth, -100 = all killed)
Conditions in all cases: 10 µM unless noted
DU-145 prostate = system: DU-145 prostate
K-562 leukemia = system: K-562 leukemia
MALME-3M melanoma = system: MALME-3M melanoma
MDA-MB-231 breast = system: MDA-MB-231 breast
RXF 393 renal = system: RXF 393 renal
SF-268 CNS = system: SF-268 CNS
SF-295 CNS = system: SF-295 CNS
SF-539 CNS = system: SF-539 CNS
UACC-257 melanoma = system: UACC-257 melanoma
M14 melanoma = system: M14 melanoma

| SMILES | growth (DU-145 prostate) | growth (K-562 leukemia) | growth (MALME-3M melanoma) | growth (MDA-MB-231 breast) | growth (RXF 393 renal) | growth (SF-268 CNS) | growth (SF-295 CNS) | growth (SF-539 CNS) | growth (UACC-257 melanoma) | growth (M14 melanoma) |
| --- | --- | --- | --- | --- | --- | --- | --- | --- | --- | --- |
| N#Cc1ccc(-n2nnc3ccccc32)cc1C#N | 93.5% | 93% | 96.6% | 111% | 100% | 105% | 91.5% | 101% | 89.4% | 106% |
| CN1CC[C@H](c2c(O)cc(O)c3c(=O)cc(-c4ccccc4Cl)oc23)[C@H](O)C1 | 9.08% (active) | 6.14% (active) | -45.3% (active) | 1.35% (active) | -65.5% (active) | 4.21% (active) | 8.48% (active) | -28% (active) | -23.8% (active) | -50.1% (active) |
| NC1(C(=O)N[C@@H](CCO)c2ccc(Cl)cc2)CCN(c2ncnc3[nH]ccc23)CC1 | 57.2% | 76.9% | 9.74% (active) | 73.5% | -42.3% (active) | 60.9% | -3.48% (active) | -54.4% (active) | 31.7% | 46.3% |
| CCN(CC)CCN1C(=O)c2cccc3c(-c4ccc5c(c4)ncn5C4CCCCC4)ccc(c23)C1=O | 28.4% | -14.2% (active) | -74.5% (active) | 11.8% | -11.4% (active) | 39.9% | -41.7% (active) | -76.2% (active) | -15% (active) | -62.8% (active) |
| CO[C@H]1C[C@@H]2CC[C@@H](C)[C@@](O)(O2)C(=O)C(=O)N2CCCC[C@H]2C(=O)O[C@H]([C@H](C)C[C@@H]2CC[C@@H](OP(C)(C)=O)[C@H](OC)C2)CC(=O)[C@H](C)/C=C(\C)[C@@H](O)[C@@H](OC)C(=O)[C@H](C)C[C@H](C)\C=C/C=C/C=C/1C | 46% | 48.4% | 40.4% | 71.7% | 18.9% | 62.9% | 23.5% | 41.8% | 30.7% | 66.4% |
| COc1cc2c(cc1OCCCN1Cc3ccc(OCCCCC(=O)N4CCC(CCN5CCCC5)CC4)cc3C1)N=C(N)C21CCCC1 | 95.2% | 4.85% (active) | 44% | 87.1% | 90.2% | 85.8% | 101% | 54.7% | 85.1% | 58.2% |
| CC(=O)C1=C(C)NC(SCc2nnc(-c3ccc(C)cc3)o2)=NC1c1ccc(F)cc1 (stereo not given) | 107% | 100% | 98% | 93.6% | 103% | 111% | 108% | 93.4% | 111% | 96% |
| CCNC(=O)C#Cc1ccc2c(C(=Nc3ccc(CN(C)C)cc3)c3ccccc3)c(O)[nH]c2c1 | 44.3% | 9.16% (active) | -11.3% (active) | 3.36% (active) | -33.7% (active) | 47.8% | 59.8% | -6.1% (active) | -36.3% (active) | -33.7% (active) |
| COc1cc(NCCCN)c2ncccc2c1 | 109% | 89.9% | 109% | 87.5% | 93.6% | 90.7% | 67.8% | 88.4% | 93.7% | 75.9% |
| CNC(=O)c1cc(Oc2ccc3nc(NC(=O)Nc4ccc(Cl)c(C(F)(F)F)c4)sc3c2)ccn1 | 19.2% | 47.2% | -21.1% (active) | 4.76% (active) | -19.4% (active) | 21.9% | -10.9% (active) | -2.86% (active) | 61.4% | -10.4% (active) |
| Cc1nc(Nc2n[nH]c3c2CN(C(=O)N[C@H](CN(C)C)c2ccccc2)C3(C)C)c2sccc2n1 | 6.06% (active) | 4.69% (active) | -71.4% (active) | -29.1% (active) | -77.3% (active) | -18.4% (active) | -3.9% (active) | -54.8% (active) | -54.6% (active) | -54.8% (active) |
| O=c1[nH]ccc2c(S(=O)(=O)N3CCCNCC3)cccc12 | 62.2% | 104% | 82.2% | 87.3% | 57.8% | 54.3% | 74.5% | 76.5% | 99.1% | 88.3% |
| CNC(=O)c1cccc2cc(Oc3ccnc4cc(OCC5(N)CC5)c(OC)cc34)ccc12 | 77.7% | 19.5% | 74.3% | 60.8% | 39.8% | 52.4% | 58.4% | 12.6% | 90.2% | 56.1% |
| O=C(Cc1ccc(/C=C/C(=O)c2ncc[nH]2)cc1)Nc1ccc(S(F)(F)(F)(F)F)cc1 | 78.5% | 17.8% | 88% | 70.4% | 94.7% | 80% | 80.8% | 93.2% | 103% | 67.7% |
| COC(=O)N[C@@H](C)CNc1nccc(-c2cn(C(C)C)nc2-c2cc(Cl)cc(NS(C)(=O)=O)c2F)n1 | 79.6% | 69.4% | 1.63% (active) | 61% | 42.7% | 82.2% | 103% | 91.2% | -25.8% (active) | 3.81% (active) |
| CS(=O)(=O)N1CCN(Cc2cc3nc(-c4cccc5[nH]ncc45)nc(N4CCOCC4)c3s2)CC1 | 18.8% | 64% | 1.98% (active) | 51.5% | -23.3% (active) | 30.3% | 3.4% (active) | -2.44% (active) | 14.7% | 40% |
| CCCCCC(=O)OCc1ccc(Cl)c(Cl)c1 | 105% | 98.8% | 90.4% | 110% | 116% | 99.3% | 108% | 105% | 103% | 104% |
| Cc1cc(Nc2ncc(Cl)c(Nc3ccccc3S(=O)(=O)C(C)C)n2)c(OC(C)C)cc1C1CCNCC1 | -99% (active) | -53.5% (active) | -84.9% (active) | -88% (active) | -93.4% (active) | -95.3% (active) | -91.6% (active) | -98.9% (active) | -90.1% (active) | -95.2% (active) |
| O=C(Nc1ccc(-c2ccnc(Nc3ccc(N4CCOCC4)cc3)n2)cc1)[C@@H]1CCCN1 | 67.1% | 16% | 71.5% | 48.6% | 5.11% (active) | 55.6% | 35.9% | 25.3% | 16.8% | 51.7% |
| COc1cc(Nc2ncc3c(n2)-c2ccc(Cl)cc2C(c2c(F)cccc2OC)=NC3)ccc1C(=O)O | 78.4% | 44.9% | 72.4% | 69.6% | 95% | 73% | 64.6% | 56.6% | 80.8% | 62.8% |
| COc1cc2cc(NCc3ccc(F)cc3)nc(C)c2cc1OC | 58.1% | 11.7% | 87.7% | 45.9% | 59.7% | 50.7% | 40.7% | -4.69% (active) | 88.8% | 32.2% |
| CO[C@H]1C[C@@H]2CC[C@@H](C)[C@@](O)(O2)C(=O)C(=O)N2CCCC[C@H]2C(=O)O[C@H]([C@H](C)C[C@@H]2CC[C@@H](OC(=O)C(C)(CO)CO)[C@H](OC)C2)CC(=O)[C@H](C)/C=C(\C)[C@@H](O)[C@@H](OC)C(=O)[C@H](C)C[C@H](C)\C=C/C=C/C=C/1C | 37.7% | 18.3% | 24% | 24.8% | -16.3% (active) | 30.9% | 13.6% | 4.68% (active) | 30.4% | 32.3% |
| CN1CCN(CCCOc2cccc3nc(Nc4ccc(Cl)c(C(F)(F)F)c4)ccc23)CC1 | 4.82% (active) | -41.3% (active) | 34.1% | -44.5% (active) | 14.7% | 28.3% | -11% (active) | 7.03% (active) | 59.3% | -54.6% (active) |
| C=CC(=O)Nc1cccc(Nc2nc(Nc3ccc(N4CCN(C(C)=O)CC4)cc3OC)ncc2C(F)(F)F)c1 | 16.7% | 18.7% | 22.2% | 21.7% | -11.2% (active) | 24.1% | 39.5% | 18.6% | 24.5% | 16.9% |
| Cc1nc(NC(=O)N2CCC[C@H]2C(N)=O)sc1-c1ccnc(C(C)(C)C(F)(F)F)c1 | 34.1% | 80.9% | 43.8% | 65.3% | 25.6% | 54.2% | 32.8% | 28.1% | 40% | 41.4% |
| O=C(Nc1cccc(Cl)c1)Nc1ncc(CCNc2ncnc3ccsc23)s1 | 50.6% | 13.8% | 19% | 41.5% | -0.457% (active) | 39.4% | 20% | 24% | 11.5% | 10.3% |
